# DAX1 inh = DAX1 (NR0B1) inhibitors on StAR promoter, primary screen, cell-based, luminescence, SF-1 (NR5A1), full-length DAX-1; HEK293T StAR-luciferase reporter, SF-1/DAX-1 repression relief; inhibition, % at 6.8 µM; 370,000 tested, 1.1% active; AID 652010, 2013;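 active = inhibition above the mean over all tested compounds plus 3 SD, cut at about 3.6% in these data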;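 also: 0% = DAX-1 cells with DMSO and 100% = cells lacking DAX-1 with DMSO; higher inhibition means more luminescence from relief of DAX-1 repression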
# ssDAF12 agonist = S. stercoralis DAF-12 nuclear receptor activators, primary screen, cell-based, luminescence, HEK293, GRIP1 co-expression, lit1-tk-luc. Nuclear hormone receptor DAF-12 (Strongyloides stercoralis). HEK293 ssDAF-12/GRIP1 lit1-tk-luc reporter; % of 3 µM dafachronic acid response. activation, % at 6.8 µM. 370,000 tested, 1% active. AID 652126, 2013;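 active = activation above the mean over all tested compounds plus 3 SD, cut at about 0.9% in these data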;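 also: 0% = DMSO-only wells and 100% = 3 µM delta7-dafachronic acid wells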
# hgDAF12 agonist = H. glycines DAF-12 receptor agonists, primary screen, cell-based, luminescence, HEK293, GAL4 fusion, UAS-luciferase; HEK293 GAL4-hgDAF12 UAS-luciferase reporter, agonist luminescence; normalized to butyrate control; activation, % at 6.8 µM; 370,000 tested, 1.8% active;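 active = activation above a cutoff set at the mean of all screened compounds plus 3 SD, cut at about 10% in these data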;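 also: 0% = DMSO wells and 100% = sodium butyrate wells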
# Wnt bcat act = Wnt/beta-catenin pathway activators, primary screen, cell-based, plate reader, single point. Wnt/beta-catenin reporter cell assay, activator. activation, % at 9.35 µM. 300,000 tested, 1.2% active. AID 743398, 2014; in the data active = activation above about 30%, passing the limit was not always enough;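 also: 0% = neutral control wells and 100% = positive control wells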
# hcDAF-12 act = H. contortus DAF-12 nuclear receptor activators, primary screen, cell-based, luminescence, HEK293, lit1-tk-luc reporter; HEK293 hcDAF-12 lit1-tk-luc reporter; 0% DMSO, 100% Δ7-dafachronic acid; 370,000 tested, 1.4% active; activation, % at 6.8 µM;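 active = activation above the mean of all tested compounds plus 3 SD, cut at about 5.5% in these data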;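 also: 100% = response to 3 µM Δ7-dafachronic acid high control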
# esBAF inh = Bmi1 luciferase reporter increase in mESCs, primary screen, esBAF inhibitor project, mouse ES cells, Bmi1 luciferase knock-in, single point; reporter increase, % at 12.5 µM; 24 h; 100% = twice the neutral-well signal; 350,000 tested, 2% active; in the data active = activation above about 40%;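 also: 0% = median of the plate's neutral control wells and 100% = double that signal; a rise in the Bmi1 reporter signal indicates esBAF inhibition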
# An asterisk follows results filed as active; / = not tested or not shown. Rows were chosen to be rich in hits. Some 4.2% of all compounds tested hit in one or more screens of this group.
SMILES,DAX1 inh,ssDAF12 agonist,hgDAF12 agonist,Wnt bcat act,hcDAF-12 act,esBAF inh
Cn1ccc(C(=O)N/N=C/c2cccnc2)n1,0,-1,4,2,5,1
O=c1sc(N2CCN(c3ccccc3F)CC2)nc2ccsc12,2,0,8,54*,0,69*
Cc1ccc([N+](=O)[O-])c2c1C(N1CC(C)OC(C)C1)C(C)(C)O2 (stereo unspecified),0,15*,-2,-4,-2,/
COc1ccccc1S(=O)(=O)N[C@H]1CC[C@H](CC(=O)N2CCN(C)CC2)O[C@H]1CO,/,/,/,/,/,0
COc1cccc(C(=O)Nc2nnc(-c3cccs3)s2)c1,2,0,11*,/,3,-46
Brc1cc2c(cc1-c1nc3ccccc3s1)OCO2,0,0,4,-1,3,22
C[C@H](CO)N1C[C@H](C)[C@@H](CN(C)C(=O)C2CCCCC2)Oc2cc(-c3ccc(C(=O)N(C)C)cc3)ccc2S1(=O)=O,/,/,/,/,/,1
Cc1ccc(NC(=O)C2OCCc3ccccc32)cc1C (stereo unspecified),2,-1,11*,2,2,58*
O=C(c1cc2c([nH]c1=O)CCCC2)N1CCc2c([nH]c3ccccc23)C1c1ccccc1F (stereo unspecified),0,1,0,0,2,/
CCC(=O)N1[C@H](CN(C)C(=O)CN2CCOCC2)[C@@H](c2ccccc2)[C@@H]1CO,/,/,/,/,/,-1
C[C@@H]1CCCCO[C@@H](CN(C)S(=O)(=O)c2ccccc2)[C@@H](C)CN([C@@H](C)CO)C(=O)c2cc(NS(=O)(=O)c3cccs3)ccc2O1,/,/,/,/,/,10
O=C(O)Cc1ccc2oc(-c3ccccn3)nc2c1,0,-1,1,2,1,9
COc1ccccc1-c1cnc2c(c1)C(=O)N([C@@H](C)CO)C[C@H](C)[C@H](CN(C)Cc1cccc(F)c1)O2,/,/,/,/,/,-7
CCn1c(SCC(=O)Nc2ccccc2F)nnc1-c1cnccn1,-2,-1,3,1,2,-4
CCOC(=O)c1ccc(NC(=O)CC2SCCNC2=O)cc1 (stereo unspecified),1,0,3,41*,0,22
C[C@H]1CN([C@@H](C)CO)S(=O)(=O)c2ccc(-c3ccc(C(=O)N(C)C)cc3)cc2O[C@H]1CN(C)C(=O)C1CCCCC1,/,/,/,/,/,3
CC(=O)Nc1cccc(NC(=O)CSc2nccn2Cc2ccco2)c1,-2,-1,-2,0,-1,3
CCOC(=O)c1cnc(SCC(C)C)nc1N,3,0,11*,70*,2,52*
CCCN1C[C@@H](C)[C@@H](OC)CN(C)C(=O)c2ccc(NS(=O)(=O)c3cn(C)cn3)cc2OC[C@H]1C,/,/,/,/,/,3
CC1CN/C(=C\C(=O)c2ccc(Cl)cc2)C(=O)N1 (stereo unspecified),4,1,12*,0,5,-27
C[C@@H]1CCCCO[C@H](CN(C)Cc2ccncc2)[C@@H](C)CN([C@@H](C)CO)C(=O)c2cc(NC(=O)c3ccccc3)ccc2O1,/,/,/,/,/,-6
CCOC(=O)c1c(C)[nH]c(C(=O)COC(=O)c2cccnc2Cl)c1C,-2,-1,0,16,-1,65*
Nc1c(Cl)cc(C2=NCCn3nc4cc([N+](=O)[O-])ccc4c32)cc1Cl,0,0,-1,0,5.8*,-8
CC(C=NNC(=O)C(=O)NN=CC(C)=Cc1ccccc1)=Cc1ccccc1,/,/,/,/,/,33
COc1cc(OC)c2c(-c3cccc(-c4ccc(OC)c(OC)c4)c3)cc(=O)oc2c1,1,0,1,-3,-2,-11
COc1ccccc1Nc1nc(-c2cccc([N+](=O)[O-])c2)cs1,0,0,1,27,0,/
CN1c2ccc(C3=CCCCC3)cc2[C@@H]2[C@@H](CCN2S(=O)(=O)c2ccccc2)[C@@H]1CO,/,/,/,/,/,5
CC1CN/C(=C\C(=O)c2ccccc2)C(=O)N1 (stereo unspecified),2,-1,8,/,1,12
COc1ccc(-c2cc3ccccc3oc2=O)cc1NC(=O)c1ccc([N+](=O)[O-])o1,-2,-1,3,/,0,42*

# Compound activity as filed in PubChem.
